Bioassay records (PubChem BioAssay)
Shown is part of a subset that was picked to be rich in hits.
DT40 TDP1 CPT = qHTS for Inhibitors of human tyrosyl-DNA phosphodiesterase 1 (TDP1): qHTS in cells in presence of CPT; chicken DT40 Tdp1-/-;hTDP1 cells + 20 nM CPT, ATP luminescence, 48 h; Potency, µM (series often up to 46.2 µM), without a hit: at the highest dose activity change, negative = growth inhibition, usual class: inhibitors; 12% of 420,000 active; further: potency means the concentration at half of the fitted maximal effect; nearly all actives have a fitted effect of over 55% in size
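Chicken DT40 Tdp1-/- cells stably complemented with human TDP1 were seeded at 400 cells/well in medium containing 20 nM camptothecin, exposed to pin-transferred compounds, and grown at 37 °C for at least 48 hr. Viability was read as ATP luminescence.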
TDP1 cell noCPT = qHTS for Inhibitors of human tyrosyl-DNA phosphodiesterase 1 (TDP1): qHTS in cells in absence of CPT | DT40 Tdp1-/- hTDP1 cells, no CPT, ATP luminescence, 48 h | Potency, µM (titrated, usually from 46.2 µM), for the others: top-dose activity change, negative = growth inhibition, usual class: inhibitors | 15% of 420,000 active | AID 686978, 2013; further: potency means the concentration at half of the fitted maximal effect; nearly all actives have a fitted effect of over 55% in size
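Stably hTDP1-transfected Tdp1-null chicken DT40 cells were treated with library compounds minus camptothecin and grown for at least 48 hr at 37 °C, after which cellular ATP was quantified by luminescence.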
ALOX12 inh = Primary qHTS assay for inhibitors of human arachidonate 12S-lipoxygenase (ALOX12): Round 2; Polyunsaturated fatty acid lipoxygenase ALOX12 (Homo sapiens), P18054; Potency, µM (highest dose often 108 µM), inactives show top-dose activity change, negative = inhibition, usual class: inhibitors; purified 12hLO, xylenol orange hydroperoxide absorbance; 1.1% of 580,000 active; further: potency means the concentration at half of the fitted maximal effect
Target sequence (P18054 whole entry, looked up): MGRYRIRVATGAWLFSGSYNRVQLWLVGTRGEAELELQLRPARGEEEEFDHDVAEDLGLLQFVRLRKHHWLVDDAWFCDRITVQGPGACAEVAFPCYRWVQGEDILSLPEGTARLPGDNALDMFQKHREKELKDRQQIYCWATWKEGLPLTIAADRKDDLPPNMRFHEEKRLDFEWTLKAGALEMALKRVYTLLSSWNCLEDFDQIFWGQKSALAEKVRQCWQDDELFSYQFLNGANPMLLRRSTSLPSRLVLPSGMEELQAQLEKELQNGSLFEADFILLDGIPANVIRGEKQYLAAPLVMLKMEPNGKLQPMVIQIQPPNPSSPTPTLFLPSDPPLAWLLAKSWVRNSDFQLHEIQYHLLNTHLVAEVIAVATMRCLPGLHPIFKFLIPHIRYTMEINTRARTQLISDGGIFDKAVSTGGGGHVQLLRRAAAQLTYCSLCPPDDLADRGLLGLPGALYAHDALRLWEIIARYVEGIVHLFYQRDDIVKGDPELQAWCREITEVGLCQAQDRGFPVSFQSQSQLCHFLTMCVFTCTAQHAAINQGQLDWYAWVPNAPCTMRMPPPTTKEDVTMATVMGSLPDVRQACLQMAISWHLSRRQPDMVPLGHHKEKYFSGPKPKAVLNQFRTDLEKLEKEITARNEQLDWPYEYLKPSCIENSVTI
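Purified human 12hLO at 150 nM in 25 mM Hepes, 0.01% Triton X-100, pH 7.0, preincubated 15 min at room temperature with compound. Reaction started with 40 uM arachidonic acid, 30 min at room temperature. Hydroperoxide measured by Fe-xylenol orange, 573/405 nm absorbance ratio.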
HT1080-NT tox = qHTS for induction of synthetic lethality in tumor cells producing 2HG: qHTS for the HT-1080-NT fibrosarcoma cell line; HT-1080-NT fibrosarcoma viability, CellTiter-Glo ATP luminescence, 48 h; Potency, µM (series often up to 46.1 µM), inactives show at the highest dose activity, negative = less viability, actives largely listed as cytotoxic; 1.6% of 360,000 active;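 further: NT is the 2HG producing partner of a matched IDH1 knockdown line; potency means the concentration at half of the fitted maximal effect; 0% = DMSO-treated cells and -100% = media-only wells without cells; nearly all actives have a fitted effect of over 55% in size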
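Read-out is CellTiter-Glo luminescence after 10 minutes at room temperature, following 48 hours' compound treatment of HT-1080-NT cells (750 cells/well, RPMI, 5% FBS, 37 degrees C).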
HT1080 IDH1KD tx = qHTS for induction of synthetic lethality in tumor cells producing 2HG: qHTS for the HT-1080-IDH1KD cell line; 2% of 360,000 active; Potency, µM (doses to about 46.1 µM), inactives show at the top dose activity, negative = toxicity, hits mostly cytotoxic; HT-1080 IDH1 knockdown viability, ATP luminescence, 48 h;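 further: potency means the concentration at half of the fitted maximal effect; 0% = DMSO wells and -100% = cell-free medium wells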
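Assay cells: HT-1080 with IDH1 knockdown, 750 per well, RPMI/5% FBS. Exposure: 48 h at 37 °C following 2 h pre-incubation. Read: CellTiter-Glo luminescence; fitted concentration-response, curve class assigned.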
IL-1B inflam inh = qHTS for Inhibitors of Inflammasome Signaling: IL-1-beta AlphaLISA Primary Screen; activity change, % at 57.5 µM; 4.7% of 360,000 active; THP-1 LPS/ATP IL-1B secretion, AlphaLISA, 16 h; active compounds read low; in the data active means activity change below about -50%; inconclusive means mostly about -30% to -49%
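THP-1 cells pretreated 1 hr with compounds (up to 57.5 uM final), then stimulated with LPS (250 ng/mL final) plus ATP (1.25 mM final); secreted IL-1B measured by AlphaLISA after 16 hr, decreased signal indicating inhibition.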
An asterisk follows results filed as active; [ ] = another dose, or the depositor's remark. Unless noted, the call rests on the fitted dose curve; in most records, active means well fitted curve in the direction sought with a large enough effect; inconclusive means small, poorly fitted or top-dose-only effect, or another doubt; inactive means no such curve, though single readings can be large; an effect the other way counts as inactive or inconclusive. Unless noted, on the % scale 0 is the no-effect control and ±100 the full control effect.

`CCCN(C)C(=O)CC1COc2ccc(C(=O)NCCOC)cc2N1C` (configuration not stated) gave ALOX12 inh 33.7%.
`O=C1N=C(N2CCOCC2)S/C1=C/c1ccc(-c2ccccc2Cl)o1` gave DT40 TDP1 CPT inconclusive, TDP1 cell noCPT inconclusive, ALOX12 inh -8.3%, HT1080-NT tox -12.9%, HT1080 IDH1KD tx -8.8% and IL-1B inflam inh -12.8.
`Cc1cccc(N(C(=O)CNC(=O)c2ccco2)C(C(=O)NC2CCCCC2)c2cccnc2)c1` (configuration not stated) gave DT40 TDP1 CPT 22.4%, TDP1 cell noCPT -1.1%, ALOX12 inh 5.8%, HT1080-NT tox 0.0%, HT1080 IDH1KD tx -1.4% and IL-1B inflam inh 9.8.
`Cn1cccc1C(=O)N1CCC[C@@]2(CCN(c3ccncc3)C2)C1` gave DT40 TDP1 CPT 0.3%, TDP1 cell noCPT -18.4% and ALOX12 inh -21.3%[57.4 µM].
`COc1cccc(CCC(=O)NCc2nnc3cc(-c4nc(C5CC5)no4)ccn23)c1` gave ALOX12 inh 12.9%.
O=C(NCCc1ccccc1)C1CCN(Cc2cc3ccccc3n2Cc2cccc(Cl)c2)CC1 was read as DT40 TDP1 CPT inconclusive, TDP1 cell noCPT 20.6µM* and ALOX12 inh inconclusive.
`COc1ccc(Cn2c(=O)[nH]c3cc(C(=O)N4CCN(c5ccc(C(C)=O)cc5)CC4)ccc3c2=O)cc1` gave DT40 TDP1 CPT inconclusive, TDP1 cell noCPT 14.6µM*, ALOX12 inh -24.0%, HT1080-NT tox -13.4%, HT1080 IDH1KD tx -12.1% and IL-1B inflam inh 26.8.
Screening O=C(CN1C(=O)NC2(CCOc3ccccc32)C1=O)c1ccc[nH]1 (configuration not stated) returned DT40 TDP1 CPT 1.4%, TDP1 cell noCPT -12.0%, ALOX12 inh -24.9%, HT1080-NT tox -7.2%, HT1080 IDH1KD tx 0.1% and IL-1B inflam inh 8.6.
For Cc1ccc(-c2c3c(nc4sc(C(N)=O)c(N)c24)CCCC3)o1 the results were DT40 TDP1 CPT -5.0%, TDP1 cell noCPT -23.6%, ALOX12 inh -21.9%, HT1080-NT tox -2.1%, HT1080 IDH1KD tx -7.6% and IL-1B inflam inh -25.4.
For COC(=O)c1c(-c2cccs2)csc1NC(=O)COc1ccc(C)cc1 the results were DT40 TDP1 CPT inconclusive, TDP1 cell noCPT inconclusive and ALOX12 inh -15.0%.
For CC(OC(=O)c1cc(-c2cccnc2)nc2ccccc12)C(=O)Nc1ccc2ccccc2c1 (configuration not stated) the results were DT40 TDP1 CPT inconclusive, TDP1 cell noCPT 18.4µM*, ALOX12 inh -34.5%, HT1080-NT tox 1.1%, HT1080 IDH1KD tx 12.5% and IL-1B inflam inh -8.5.
For COc1ccc(NC(=O)CN(C)S(=O)(=O)c2ccc3[nH]c4c(c3c2)CCCC4)cc1Cl the results were DT40 TDP1 CPT 23.1µM*, TDP1 cell noCPT inconclusive and ALOX12 inh inconclusive.
For CCCNc1nc(-c2ccc3[nH]c(=O)oc3c2)cs1 the results were ALOX12 inh 12.6µM*.
Screening COC(=O)C1(C(=O)OC)C[C@H](c2cccs2)N(Cc2ccccc2OC)[C@@H]1c1ccc(F)cc1 returned DT40 TDP1 CPT 14.6µM*, TDP1 cell noCPT 14.6µM*, ALOX12 inh -1.9%, HT1080-NT tox -24.1%, HT1080 IDH1KD tx -9.8% and IL-1B inflam inh -5.7.
Screening COc1ccc(C(=O)N2CCNC(=O)C2)cc1S(=O)(=O)Nc1ccc(Br)cc1 returned DT40 TDP1 CPT -9.7%, TDP1 cell noCPT -4.8%, ALOX12 inh 2.9%, HT1080-NT tox 0.0%, HT1080 IDH1KD tx -5.0% and IL-1B inflam inh 0.6.
For Cc1ccc(CN2[C@@H](CC3CCCCC3)COCCS2(=O)=O)cc1 the results were DT40 TDP1 CPT inconclusive, TDP1 cell noCPT 12.6µM*, ALOX12 inh -0.2%, HT1080-NT tox 18.6%, HT1080 IDH1KD tx 6.6% and IL-1B inflam inh -18.7.
Screening CC1=C(C(=O)Nc2cccc(C(F)(F)F)c2)C2(CCCCC2)OC1=O returned DT40 TDP1 CPT inconclusive, TDP1 cell noCPT 16.4µM* and ALOX12 inh -22.4%.
For CC(=O)C1=C(c2cccc([N+](=O)[O-])c2)N(C(C)=O)n2c(C)nnc2S1 the results were DT40 TDP1 CPT 4.61µM*, TDP1 cell noCPT 1.84µM*, ALOX12 inh 1.1%, HT1080-NT tox inconclusive, HT1080 IDH1KD tx inconclusive and IL-1B inflam inh -97.6*.
COc1ccc2c(CNCCc3ccco3)c(C(=O)O)n(Cc3ccccc3)c2c1 was read as DT40 TDP1 CPT -0.2%, TDP1 cell noCPT inconclusive and ALOX12 inh -1.3%.
`O=C(CCCn1c2ccccc2c(=O)c2ccccc21)Nc1cccc(Cl)c1` gave DT40 TDP1 CPT inconclusive, TDP1 cell noCPT 16.4µM* and ALOX12 inh inconclusive.
`CN1CCN(c2ccccc2NC(=O)C(Cc2ccccc2)n2cccc2)CC1` (configuration not stated) gave DT40 TDP1 CPT 25.9µM*, TDP1 cell noCPT inconclusive, ALOX12 inh 3.0%, HT1080-NT tox -17.4%, HT1080 IDH1KD tx -13.5% and IL-1B inflam inh -29.5.
CCN(CCCNC(=O)c1cc2ccccc2c(OC)n1)C(C)=O was read as ALOX12 inh -10.0%.
`CCCCC(=O)Nc1ncc(Br)s1` gave DT40 TDP1 CPT -22.9%, TDP1 cell noCPT -12.0%, ALOX12 inh 13.4%, HT1080-NT tox -1.0%, HT1080 IDH1KD tx inconclusive and IL-1B inflam inh -7.2.
`COc1cc(-c2cc(C(=O)Nc3ccc(O)cc3)c3ccccc3n2)cc(OC)c1OC` gave DT40 TDP1 CPT 10.3µM*, TDP1 cell noCPT inconclusive, ALOX12 inh 44.7µM*, HT1080-NT tox inconclusive, HT1080 IDH1KD tx inconclusive and IL-1B inflam inh -51.8*.
